# Reference: the supplement of paper PMC12669032
# Values without a mark were called inactive.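 The calls were made as follows: active = AUC reduced over 20% with Padj below 0.05 in at least 2 of 3 replicates; inactive = otherwise.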
# Tested on: Lactobacillus paracasei
# Assay: growth AUC relative to DMSO control (median of replicates) (fraction); higher = more growth (less inhibition), active = hit call of the paper
# Conditions: 20 µM; 24 h
# Procedure, shortened: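 Gut bacterial monocultures were grown anaerobically at 37 °C in mGAM, starting at OD600 0.05, with 20 µM compound (1% DMSO) in round-bottom 96-well plates under pierced gas-permeable seals. OD600 was read hourly for 24 h. Area under the growth curve (minimum OD set to 0) was normalised to the plate median of DMSO controls, or to row and column medians on the industrial chemical plate. The value is the median of three biological replicates grown on separate days.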
row,SMILES,growth AUC
1,C/C(=N\NC(=O)Nc1cc(F)cc(F)c1)c1ncccc1C(=O)[O-].[Na+],0.975
2,OC(Cc1ccccc1Cl)(Cn1cncn1)C1(Cl)CC1 (stereo not drawn),1.02
3,COC(=O)C1(O)c2ccccc2-c2ccccc21,1
4,Cc1occc1C(=O)Nc1ccccc1,0.925
5,Clc1ccc(C(c2ccc(Cl)cc2)C(Cl)Cl)cc1,0.994
6,CC1(C)C(C=C(Cl)Cl)C1C(=O)OC(C#N)c1ccc(F)c(Oc2ccccc2)c1 (mixture of isomers),0.98
7,COc1cc(C)c(C(=O)c2c(OC)ccc(Br)c2C)c(OC)c1OC,1.03
8,Cc1ccc(NC(=O)c2snnc2C)cc1Cl,0.866
9,CN(C)C(=O)C(c1ccccc1)c1ccccc1,0.887
10,Cc1cnc(C2=NC(C)(C(C)C)C(=O)N2)c(C(=O)O)c1 (stereo not drawn),0.939
11,CCNc1nc(NCC)nc(SC)n1,1.08
12,O=c1oc2ccccc2c(O)c1C1CC(c2ccc(-c3ccccc3)cc2)Cc2ccccc21 (stereo not drawn),0.887
13,Oc1ccc(-c2ccccc2)cc1,0.693
14,CNC(=O)N(C)c1nnc(C(C)(C)C)s1,0.941
15,COP(=O)(OC)Oc1ccc(SC)c(C)c1,1
16,CC(C)N1C(=O)c2ccccc2NS1(=O)=O,0.932
17,COP(=O)(OC)C(O)C(Cl)(Cl)Cl (stereo not drawn),1.02
18,CCOP(=O)(NC(C)C)Oc1ccc(S(C)(=O)=O)c(C)c1 (stereo not drawn),1.03
19,CCOP(=S)(OCC)SCS(=O)(=O)C(C)(C)C,1.03

row,SMILES,growth AUC
1,CCCN(CC1CC1)c1c([N+](=O)[O-])cc(C(F)(F)F)cc1[N+](=O)[O-],0.977
2,c1coc(-c2nc3ccccc3[nH]2)c1,0.997
3,CC(Oc1ccc(Cl)cc1Cl)C(=O)O (stereo not drawn),0.989
4,N#Cc1cc(I)c(O)c(I)c1,0.982
5,CCC(C)Nc1c([N+](=O)[O-])cc(C(C)(C)C)cc1[N+](=O)[O-] (stereo not drawn),1.01
6,c1cc2c3c(cccc3c1)CC2,1.01
7,CSC1=N[C@@](C)(c2ccccc2)C(=O)N1Nc1ccccc1,0.968
8,CC1(C)CN=C(NN=C(/C=C/c2ccc(C(F)(F)F)cc2)/C=C/c2ccc(C(F)(F)F)cc2)NC1,0.903
9,CCOc1cc(Oc2ccc(C(F)(F)F)cc2Cl)ccc1[N+](=O)[O-],0.955
10,Nc1cccc(Cl)c1Cl,0.962
11,CCNS(=O)(=O)C(F)(F)C(F)(F)C(F)(F)C(F)(F)C(F)(F)C(F)(F)C(F)(F)C(F)(F)F,0.891
12,Nc1ccc(Cc2ccc(N)c(Cl)c2)cc1Cl,1.07
13,COc1nc(C)nc(NC(=O)NS(=O)(=O)c2ccccc2CCC(F)(F)F)n1,1
14,CCOP(=O)(OCC)OP(=O)(OCC)OCC,0.961
15,CCNP(=S)(OC)O/C(C)=C/C(=O)OC(C)C (stereo not drawn),0.994
16,CCN(CC)N=O,0.981
17,COC(=O)C(C)N(C(=O)Cc1ccccc1)c1c(C)cccc1C (stereo not drawn),0.98
18,C#CCN1C(=O)COc2cc(F)c(N3C(=O)C4=C(CCCC4)C3=O)cc21,0.934
19,N#Cc1c(Cl)c(Cl)c(Cl)c(C#N)c1Cl,0.872
